Assay [1] concerns PRMT1 (protein arginine N-methyltransferase 1). Description: small molecules binding arginine methyltransferase PRMT1 – biochemical, small-molecule microarray, 635 nm fluorescence, primary screen (AID 1088).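 Also: binding of Prmt1 protein to compounds spotted on small-molecule microarray slides.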 The conditions noted are these: higher = more signal.
Assay [2] in a line: growth effects on S. cerevisiae YJM789 – YJM789 clinical isolate, OD600, 24 h, basal, primary screen (AID 1089).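 Also: growth of clinical yeast isolate S. cerevisiae YJM 789 seeded 1000 cells per well; test concentration not given here.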 The conditions noted are these: higher = more signal, called active from +8 up or from −8 down.
Assay [3] can be described thus: S. pombe growth modifiers, basal conditions – strain 972, OD600, 24 h, no modulator, primary screen (AID 1090).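 Also: basal condition with compound alone and no growth modifier present; test concentration not given here.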 The conditions noted are these: S. pombe 972 growth, higher = more signal, called active from +8 up or from −8 down.
A short description of assay [4]: budding yeast growth modifiers under rapamycin – strain BY4716, OD600, 96 h, primary screen (AID 1091). Also: test concentration not given here. The conditions noted are these: S. cerevisiae BY4716 + rapamycin, higher = more signal, called active from +8 up or from −8 down.
The target of assay [5] is Torsin-1A-interacting protein 2 (Homo sapiens) (UniProt Q8NFQ8). The assay is described as follows: small molecules binding lysate-expressed LULL1 – cell lysate, human LULL1 lysate, 635/667 nm fluorescence, primary screen (AID 1092).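 Also: probe is lysate of COS7 cells overexpressing human LULL1; score merges per-feature 667 nm fluorescence with signal-to-noise.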 The conditions noted are these: small-molecule microarray, hLULL1 lysate binding, 635 nm fluorescence; higher = more signal.
Sequence of Torsin-1A-interacting protein 2 (Homo sapiens) (Q8NFQ8 whole entry, looked up): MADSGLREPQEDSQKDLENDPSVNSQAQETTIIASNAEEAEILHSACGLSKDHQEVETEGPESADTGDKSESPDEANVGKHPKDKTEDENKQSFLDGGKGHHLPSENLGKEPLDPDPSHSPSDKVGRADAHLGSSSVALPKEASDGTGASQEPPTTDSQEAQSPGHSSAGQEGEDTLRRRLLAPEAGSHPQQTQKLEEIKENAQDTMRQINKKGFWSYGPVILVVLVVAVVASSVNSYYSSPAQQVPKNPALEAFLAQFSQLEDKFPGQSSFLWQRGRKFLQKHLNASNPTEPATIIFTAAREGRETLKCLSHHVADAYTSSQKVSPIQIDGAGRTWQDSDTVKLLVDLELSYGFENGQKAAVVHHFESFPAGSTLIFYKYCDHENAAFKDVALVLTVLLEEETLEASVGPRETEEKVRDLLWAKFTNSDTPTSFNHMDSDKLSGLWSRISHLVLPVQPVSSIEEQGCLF
Assay [6] can be described thus: optical density change of DRC41 E. coli – strain DRC41, OD650, 24 h, E. coli filamentation project, primary screen (AID 1093).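 Also: MC1000 strain lacking acrAB efflux and sulA so SOS filamentation is blocked; test concentration not given here.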 The conditions noted are these: E. coli DRC41 growth, higher = more signal, called active from +8 up or from −8 down.
Assay [7] in a line: probe aLefty2 binding to arrayed compounds – biochemical, biotinylated probe, 635/667 nm fluorescence, primary screen (AID 1094).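 Also: score merges spot fluorescence near 667 nm with spot signal-to-noise ratio.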 The conditions noted are these: small-molecule microarray, higher = more signal.
For assay [8], the system named is Noggin (protein binding on small-molecule microarray). Description: small molecules binding Noggin protein – biochemical, 635/667 nm fluorescence, primary screen (AID 1095).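 Also: score merges 667 nm feature fluorescence with signal to noise over triplicate slides.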 The conditions noted are these: 635 nm fluorescence, higher = more signal.
The target of assay [9] is Neurogenic locus notch homolog protein 3 (Homo sapiens) (UniProt Q9UM47). The assay is described as follows: small molecules binding NOTCH3 protein – biochemical, 635/667 nm fluorescence, primary screen (AID 1096). The conditions noted are these: small-molecule microarray, 635 nm fluorescence, higher = more signal.
Sequence of Neurogenic locus notch homolog protein 3 (Homo sapiens) (Q9UM47 whole entry, looked up): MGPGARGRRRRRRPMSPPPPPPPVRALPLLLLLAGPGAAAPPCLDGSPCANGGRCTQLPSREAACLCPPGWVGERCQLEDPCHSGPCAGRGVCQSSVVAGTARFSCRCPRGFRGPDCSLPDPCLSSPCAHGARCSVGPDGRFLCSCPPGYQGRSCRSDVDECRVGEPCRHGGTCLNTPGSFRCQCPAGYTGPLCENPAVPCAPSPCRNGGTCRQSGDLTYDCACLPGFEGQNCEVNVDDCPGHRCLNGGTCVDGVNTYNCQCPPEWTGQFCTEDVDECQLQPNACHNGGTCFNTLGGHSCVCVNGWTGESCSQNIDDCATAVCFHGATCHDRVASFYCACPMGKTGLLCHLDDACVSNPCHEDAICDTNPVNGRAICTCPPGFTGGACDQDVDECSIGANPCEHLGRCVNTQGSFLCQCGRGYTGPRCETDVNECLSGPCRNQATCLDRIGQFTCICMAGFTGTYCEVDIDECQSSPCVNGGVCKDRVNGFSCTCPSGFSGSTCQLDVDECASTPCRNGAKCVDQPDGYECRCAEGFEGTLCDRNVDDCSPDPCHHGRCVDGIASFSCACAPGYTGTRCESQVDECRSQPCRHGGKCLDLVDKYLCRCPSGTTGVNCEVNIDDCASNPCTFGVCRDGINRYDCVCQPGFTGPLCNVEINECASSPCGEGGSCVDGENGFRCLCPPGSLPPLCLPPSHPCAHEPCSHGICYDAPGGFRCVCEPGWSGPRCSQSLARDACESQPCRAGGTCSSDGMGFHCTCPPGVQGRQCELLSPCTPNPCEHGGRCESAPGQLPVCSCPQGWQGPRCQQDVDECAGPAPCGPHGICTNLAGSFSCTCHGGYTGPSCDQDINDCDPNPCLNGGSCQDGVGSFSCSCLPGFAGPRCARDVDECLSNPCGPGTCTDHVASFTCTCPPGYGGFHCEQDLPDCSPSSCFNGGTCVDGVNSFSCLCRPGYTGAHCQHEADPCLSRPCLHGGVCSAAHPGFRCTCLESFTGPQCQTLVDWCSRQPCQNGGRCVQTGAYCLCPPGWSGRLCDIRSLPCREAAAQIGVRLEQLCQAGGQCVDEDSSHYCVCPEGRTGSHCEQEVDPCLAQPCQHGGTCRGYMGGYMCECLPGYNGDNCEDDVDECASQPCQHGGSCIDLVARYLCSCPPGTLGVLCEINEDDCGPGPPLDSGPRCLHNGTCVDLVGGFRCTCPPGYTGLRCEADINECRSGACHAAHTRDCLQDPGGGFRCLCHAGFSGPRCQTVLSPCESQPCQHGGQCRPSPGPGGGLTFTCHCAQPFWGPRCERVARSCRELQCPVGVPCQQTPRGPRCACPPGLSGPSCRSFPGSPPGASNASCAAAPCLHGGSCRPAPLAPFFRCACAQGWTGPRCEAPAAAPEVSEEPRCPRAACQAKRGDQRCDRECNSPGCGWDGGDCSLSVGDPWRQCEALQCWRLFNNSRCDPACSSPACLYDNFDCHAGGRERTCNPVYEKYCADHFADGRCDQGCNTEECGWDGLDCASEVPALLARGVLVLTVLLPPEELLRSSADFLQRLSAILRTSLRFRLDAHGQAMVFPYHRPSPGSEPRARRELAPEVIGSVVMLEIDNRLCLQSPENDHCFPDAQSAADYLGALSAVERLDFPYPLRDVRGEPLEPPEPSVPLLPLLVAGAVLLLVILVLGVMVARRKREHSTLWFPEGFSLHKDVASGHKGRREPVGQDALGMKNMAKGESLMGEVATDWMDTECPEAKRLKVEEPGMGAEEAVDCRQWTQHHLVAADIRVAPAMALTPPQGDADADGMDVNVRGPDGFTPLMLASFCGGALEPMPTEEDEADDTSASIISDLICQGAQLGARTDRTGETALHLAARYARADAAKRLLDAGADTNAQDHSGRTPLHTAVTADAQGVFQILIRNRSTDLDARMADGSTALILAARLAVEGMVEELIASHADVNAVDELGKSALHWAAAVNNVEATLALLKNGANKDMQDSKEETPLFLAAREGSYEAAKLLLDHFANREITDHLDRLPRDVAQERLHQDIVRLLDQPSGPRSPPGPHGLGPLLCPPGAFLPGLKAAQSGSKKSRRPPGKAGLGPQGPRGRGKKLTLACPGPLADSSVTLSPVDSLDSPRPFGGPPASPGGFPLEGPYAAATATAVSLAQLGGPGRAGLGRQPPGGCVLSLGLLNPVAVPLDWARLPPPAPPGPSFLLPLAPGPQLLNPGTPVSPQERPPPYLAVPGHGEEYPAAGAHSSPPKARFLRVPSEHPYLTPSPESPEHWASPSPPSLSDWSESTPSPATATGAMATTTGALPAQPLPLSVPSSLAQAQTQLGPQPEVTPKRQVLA
Assay [10] can be described thus: probe aEGFR binding to arrayed compounds – biochemical, biotinylated probe, 635/667 nm fluorescence, primary screen (AID 1097).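 Also: probe is a biotinylated anti-EGFR antibody binding compounds printed on slides; score combines fluorescence near 667 nm and signal to noise of each spot.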 The conditions noted are these: small-molecule microarray, higher = more signal.
For assay [11], the system named is Plasmodium falciparum Sir2 (PF13_0152, Sir2A). The assay is described as follows: Plasmodium falciparum Sir2A binding compounds – biochemical, small-molecule microarray, 635 nm fluorescence, primary screen (AID 1098).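 Also: score merges spot fluorescence intensity with its signal-to-noise ratio.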 The conditions noted are these: fluorescence 635 nm, higher = more signal.
The nature of assay [12]: probe aDKK1 binding to arrayed compounds – biochemical, biotinylated probe, 635/667 nm fluorescence, primary screen (AID 1099).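 Also: score merges 667nm spot fluorescence with signal to noise across triplicate slides; reference of the scale not given here.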 The conditions noted are these: small-molecule microarray, higher = more signal.
A short description of assay [13]: probe aCHRDL2 binding to arrayed compounds – biochemical, biotinylated probe, 635/667 nm fluorescence, primary screen (AID 1100). The conditions noted are these: small-molecule microarray, higher = more signal.
Assay [14] can be described thus: change in splice reporter luminescence, either direction, cell-based, HEK293, spliceosome inhibition project, primary screen (AID 1101).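 Also: HEK293 cells carrying a splicing-competent luciferase reporter gene; test concentration not given here.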 The conditions noted are these: HEK293 splicing luciferase reporter, 24 h, higher = more signal, called active from +8 up or from −8 down. Background: A reporter such as luciferase makes a cellular process visible.
Assay [15] addresses Fibroblast growth factor 10 (Homo sapiens) (UniProt O15520). The assay is described as follows: compounds binding fibroblast growth factor 10 – biochemical, small-molecule microarray, 635 nm fluorescence, primary screen (AID 1102). The conditions noted are these: FGF10 binding, fluorescence 635 nm, higher = more signal.
The test system of assay [16] is glycogen synthase kinase-3 (GSK3A per assay name; protocol says GSK3B). Description: compounds binding glycogen synthase kinase-3 – biochemical, small-molecule microarray, 635 nm fluorescence, GSK3A, primary screen (AID 1103). Also: the record names both GSK3A and GSK3B. The conditions noted are these: fluorescence 635 nm, higher = more signal.
In assay [17] the target is Epidermal growth factor receptor (Homo sapiens) (UniProt P00533). The assay is described as follows: compounds binding epidermal growth factor receptor – biochemical, small-molecule microarray, 635 nm fluorescence, primary screen (AID 1104).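 Also: score merges 667 nm emission intensity with spot signal to noise over triplicate slides.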 The conditions noted are these: EGFR binding, higher = more signal.
Sequence of Epidermal growth factor receptor (Homo sapiens) (P00533 whole entry, looked up): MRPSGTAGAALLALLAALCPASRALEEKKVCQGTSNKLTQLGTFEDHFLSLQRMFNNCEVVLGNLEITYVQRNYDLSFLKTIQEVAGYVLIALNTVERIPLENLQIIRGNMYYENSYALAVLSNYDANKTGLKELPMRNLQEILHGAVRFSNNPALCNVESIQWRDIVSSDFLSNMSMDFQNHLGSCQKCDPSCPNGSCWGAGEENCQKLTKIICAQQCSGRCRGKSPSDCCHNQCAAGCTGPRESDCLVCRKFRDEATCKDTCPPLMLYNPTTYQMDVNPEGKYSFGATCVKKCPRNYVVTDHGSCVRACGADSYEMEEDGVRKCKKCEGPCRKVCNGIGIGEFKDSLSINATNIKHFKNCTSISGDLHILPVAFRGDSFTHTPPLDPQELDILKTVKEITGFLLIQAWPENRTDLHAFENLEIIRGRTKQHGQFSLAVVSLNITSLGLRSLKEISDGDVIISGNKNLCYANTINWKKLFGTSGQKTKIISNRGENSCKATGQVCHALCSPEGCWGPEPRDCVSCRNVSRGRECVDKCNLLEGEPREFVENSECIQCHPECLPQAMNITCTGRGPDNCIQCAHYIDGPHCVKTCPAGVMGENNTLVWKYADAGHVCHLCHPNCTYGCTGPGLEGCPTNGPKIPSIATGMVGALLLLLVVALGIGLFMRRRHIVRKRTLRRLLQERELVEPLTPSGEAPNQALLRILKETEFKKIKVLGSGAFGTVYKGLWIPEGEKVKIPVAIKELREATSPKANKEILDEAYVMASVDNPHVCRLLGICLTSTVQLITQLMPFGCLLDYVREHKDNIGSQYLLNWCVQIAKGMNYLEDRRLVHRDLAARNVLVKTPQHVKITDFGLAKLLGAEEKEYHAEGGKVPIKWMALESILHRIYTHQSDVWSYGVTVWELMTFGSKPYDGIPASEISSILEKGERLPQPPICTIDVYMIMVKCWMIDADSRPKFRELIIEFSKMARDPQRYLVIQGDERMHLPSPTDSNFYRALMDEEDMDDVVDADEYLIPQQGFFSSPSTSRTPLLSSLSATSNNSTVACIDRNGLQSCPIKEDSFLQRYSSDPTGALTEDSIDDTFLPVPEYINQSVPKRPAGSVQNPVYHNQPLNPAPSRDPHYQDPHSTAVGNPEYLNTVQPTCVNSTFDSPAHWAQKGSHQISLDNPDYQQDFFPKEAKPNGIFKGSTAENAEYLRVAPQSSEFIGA
Assay [18] has as its target Follistatin-related protein 3 (Homo sapiens) (UniProt O95633). The assay is described as follows: compounds binding follistatin-related protein 3 – biochemical, small-molecule microarray, 635 nm fluorescence, primary screen (AID 1105).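 Also: score merges emission near 667 nm and signal to noise per printed spot across three slides.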 The conditions noted are these: FSTL3 binding, higher = more signal.
Assay [19] concerns the target Dickkopf-related protein 1 (Homo sapiens) (UniProt O94907). The assay is described as follows: small molecules binding DKK1 protein – biochemical, small-molecule microarray, 635 nm fluorescence scan, primary screen (AID 1106).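 Also: score merges emission near 667 nm with signal to noise over three replicate slides.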 The conditions noted are these: higher = more signal.
Assay [20] deals with Inhibin beta A chain (activin A). The assay is described as follows: small molecules binding activin A – biochemical, small-molecule microarray, 635 nm fluorescence scan, primary screen (AID 1107).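 Also: mouse activin A protein probed at 4.33 µg/mL on printed slides; score merges bound-protein fluorescence near 667 nm with spot signal-to-noise.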 The conditions noted are these: INHBA, higher = more signal.

Active and inactive are the calls of the source.

This note sets out measurements from PubChem BioAssay.

Sequence of Fibroblast growth factor 10 (Homo sapiens) (O15520 whole entry, looked up): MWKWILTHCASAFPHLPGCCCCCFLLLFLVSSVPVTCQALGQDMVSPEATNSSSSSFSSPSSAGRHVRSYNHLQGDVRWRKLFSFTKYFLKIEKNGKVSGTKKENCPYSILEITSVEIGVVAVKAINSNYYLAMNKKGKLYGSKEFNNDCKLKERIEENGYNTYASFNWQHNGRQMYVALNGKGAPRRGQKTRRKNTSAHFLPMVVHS
Sequence of Dickkopf-related protein 1 (Homo sapiens) (O94907 whole entry, looked up): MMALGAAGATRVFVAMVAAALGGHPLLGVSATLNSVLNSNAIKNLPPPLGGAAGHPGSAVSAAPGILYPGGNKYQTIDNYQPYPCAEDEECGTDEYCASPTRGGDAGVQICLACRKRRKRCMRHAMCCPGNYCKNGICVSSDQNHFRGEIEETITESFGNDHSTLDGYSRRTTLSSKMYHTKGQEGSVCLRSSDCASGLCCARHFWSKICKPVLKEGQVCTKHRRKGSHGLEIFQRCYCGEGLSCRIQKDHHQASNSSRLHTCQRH
Sequence of Follistatin-related protein 3 (Homo sapiens) (O95633 whole entry, looked up): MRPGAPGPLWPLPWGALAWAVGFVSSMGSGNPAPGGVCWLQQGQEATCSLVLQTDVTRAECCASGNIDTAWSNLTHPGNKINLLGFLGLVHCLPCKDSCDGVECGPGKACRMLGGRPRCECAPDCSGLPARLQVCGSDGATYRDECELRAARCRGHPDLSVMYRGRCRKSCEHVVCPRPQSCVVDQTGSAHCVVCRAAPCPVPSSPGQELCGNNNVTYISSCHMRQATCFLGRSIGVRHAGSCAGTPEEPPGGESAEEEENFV

With `C=CC[C@]1(C(=O)N2CCCCC2)N=C(c2ccc(OCCCO)cc2)O[C@H]1c1ccccc1CN=[N+]=[N-]`, the composite z-score in [1] was 1.54; in assay [5], 3.19; in assay [7], -0.013; in assay [8] it was 0.562; in assay [9], 1.08; in [10] it was -0.0512. For the same compound, the composite z-score in assay [11] came to 1.21; in assay [12] it was 0.258; in assay [13] it was 0.622; in assay [15] it was 1.21; in assay [16], 1.31; in assay [17], 0.128. For the same compound, the composite z-score in assay [18] was 0.922; in assay [19] it was 0.263; in assay [20], 0.851. Further, the z-score is -1.66 (inactive) in assay [2]; -0.442 (inactive) in assay [3]; -0.837 (inactive) in assay [4]; 0.937 (inactive) in [6]; -0.234 (inactive) in assay [14].
As to `COCC(=C=CC[C@H](O)c1ccc(CO)o1)CCO`, the composite z-score was 1.09 in assay [1]; 0.751 in [5]; -0.0501 in assay [7]; 1.04 in [8]; 1.12 in assay [9]; -0.0976 in [10]. Also, the composite z-score in [11] is 1.39; in assay [12], 0.0057; in assay [13], -0.336; in assay [15] it was 1.52; in assay [16] it was 0.654; in assay [17] it was -0.294. The composite z-score in assay [18] stood at 1.19; in [19] it was 0.352; in assay [20], 0.569. Also, the z-score is 0.6 (inactive) in assay [2]; 0.0793 (inactive) in assay [3]; 0.244 (inactive) in assay [4]; -0.349 (inactive) in assay [6]; 0.191 (inactive) in assay [14].
For the compound `O=c1cccc(-c2ccc([N+](=O)[O-])cc2)o1`, the composite z-score in assay [1] was 1.03; in assay [5], 0.706; in assay [7], -0.139; in [8] it was 1.17; in assay [9], 0.375; in assay [10] it was -0.0644. The composite z-score in assay [11] is -0.632; in [12], -0.0855; in assay [13] it was -0.512; in assay [15], 0.274; in [16], 0.959; in assay [17], 0.574. Also, the composite z-score in [18] is 0.534; in assay [19], 0.0662; in assay [20], 1.22. Also, the z-score in assay [2] is -0.778 (inactive); in assay [3], 1.25 (inactive); in assay [4], -0.495 (inactive); in [6], 0.188 (inactive); in assay [14] it was -1.49 (inactive).
As to `C=CCNC(=O)[C@@H]1[C@H]2C(=O)O[C@H](c3ccccc3)[C@H](c3ccccc3)N2[C@H](c2ccccc2OCCO)[C@@]12C(=O)Nc1ccc(C#CCCO)cc12`, the composite z-score in assay [1] was 1.55; in assay [5] it was 2.3; in assay [7], -0.106; in assay [8] it was 1.23; in assay [9] it was 0.686; in assay [10] it was -0.165. For the same compound, the composite z-score is 0.124 in [11]; -0.332 in [12]; 0.178 in assay [13]; 0.95 in assay [15]; 0.773 in assay [16]; 0.954 in assay [17]. Moreover, the figures for the composite z-score in [18], in assay [19] and in [20] were 1.04, 1.49 and 0.65, respectively. The z-score was 1.31 (inactive) in assay [2]; -1.46 (inactive) in [3]; 3.43 (inactive) in [4]; -0.372 (inactive) in [6]; -1.06 (inactive) in assay [14].
For `COc1ccc([C@H]2OC[C@@H]3C[C@H](Cc4ccccc4)C(=O)N32)cc1`, the composite z-score in [1] was -0.476; in [5] it was 0.449; in assay [7] it was -0.155; in assay [8], 0.614; in assay [9], 0.363; in [10], -0.0978. Moreover, the composite z-score is -0.33 in assay [11]; -0.157 in assay [12]; -0.598 in [13]; 0.439 in assay [15]; -0.0107 in assay [16]; 0.212 in [17]. In addition, the composite z-score came to 0.401 in assay [18], 0.313 in assay [19] and 0.0048 in assay [20]. The z-score in [2] was 1.35 (inactive); in assay [3], -2 (inactive); in [4], 0.861 (inactive); in assay [6], -0.238 (inactive); in [14], -0.524 (inactive).
